# PLK1 kinase inh = blocks human PLK1 kinase activity; inhibition, % at 10 µM; actives 0.53% (n = 97,000); recombinant PLK1 kinase, TR-FRET peptide phosphorylation; P53350;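 active = inhibition of 50% or more in the single-concentration screen; inactive = inhibition below 50%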;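 also: 0% = DMSO max control and 100% = H-89 dihydrochloride min control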
# Plk1 PBD FP = inhibitors of human Plk1 polo box domain binding; Plk1 PBD phosphopeptide binding, fluorescence polarization; inhibition, %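 (tested at about 20 µM)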; actives 0.13% (n = 97,000); AID 693; in the data active = inhibition above about 34%, passing the limit was not always enough
# sEH activator = increases human soluble epoxide hydrolase activity; P34913; purified human sEH enzymatic activity, activator screen; activation, % at 2 µM; actives 0.04% (n = 91,000); in the data active = activation above about 37%
# Target sequence (P34913 whole entry, looked up): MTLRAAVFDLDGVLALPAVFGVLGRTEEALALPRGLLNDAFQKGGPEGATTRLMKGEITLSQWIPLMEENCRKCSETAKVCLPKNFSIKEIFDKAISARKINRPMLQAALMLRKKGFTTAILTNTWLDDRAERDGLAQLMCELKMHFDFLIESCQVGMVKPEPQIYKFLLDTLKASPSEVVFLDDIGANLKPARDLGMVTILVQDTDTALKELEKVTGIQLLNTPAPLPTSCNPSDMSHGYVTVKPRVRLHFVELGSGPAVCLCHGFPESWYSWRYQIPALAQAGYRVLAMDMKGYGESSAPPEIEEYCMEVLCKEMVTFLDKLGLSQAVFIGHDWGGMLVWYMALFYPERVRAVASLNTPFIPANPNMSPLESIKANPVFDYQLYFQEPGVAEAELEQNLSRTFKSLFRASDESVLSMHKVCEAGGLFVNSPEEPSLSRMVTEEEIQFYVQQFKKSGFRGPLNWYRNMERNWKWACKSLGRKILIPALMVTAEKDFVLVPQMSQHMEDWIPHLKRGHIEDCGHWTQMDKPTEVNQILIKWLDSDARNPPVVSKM
# EphB4 ephrin blk = EphB4-ephrin-B2 interaction antagonism; P54760; EphB4 LBD / TNYL-RAW-Alexa532 peptide, fluorescence polarization; inhibition, % at 7 µM; actives 0.15% (n = 97,000); AID 720;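 active = inhibition above the screen-wide mean inhibition plus 3 SD, cut at about 15% in these data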;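 also: 0% = DMSO wells and 100% = excess unlabeled TNYL-RAW peptide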
# sEH inhibitor = inhibitors of human soluble epoxide hydrolase; recombinant human sEH enzymatic activity assay; inhibition, % at 2 µM; actives 0.34% (n = 91,000); AID 707; in the data active = inhibition above about 80%
# Starred values were filed as active, the others as inactive; · = no result given. Rows were chosen to be rich in hits. Some 1% of all compounds tested hit in one or more screens of this group.
SMILES,PLK1 kinase inh,Plk1 PBD FP,sEH activator,EphB4 ephrin blk,sEH inhibitor
O=S(=O)(NCc1ccccc1)c1cccs1,-9.1,-36.2,-9.6,-10.0,9.7
Cc1ccc(-c2nc(CS(=O)CC(=O)NCCN3CCCC3)c(C)o2)cc1 (stereo unspecified),62.5*,0.0,·,1.7,·
O=C(NCc1ccc2c(c1)OCO2)c1cccc(C(=O)NCc2ccc3c(c2)OCO3)c1,-5.8,-15.8,-41.4,2.4,42.3
CCCCOC(=O)Sc1nc2ccccc2o1,-18.3,-9.2,-2.5,-4.8,1.8
CC(=O)c1cccc(-n2c(CCC(=O)O)ccc2-c2cccs2)c1,-8.1,-16.0,11.9,-1.5,-12.7
CCOC(=O)N1CCC(N2C(=O)c3cc(C(=O)NC4CCCCC4)ccc3C2O)CC1 (stereo unspecified),60.8*,1.6,·,-1.2,·
O=C(NCc1cccs1)C1CCC(CNS(=O)(=O)c2ccc(Br)s2)CC1 (stereo unspecified),-9.0,2.8,-92.3,-3.0,92.4*
COC(=O)c1ccc(CSc2ccc3nnc(-c4cccc(F)c4)n3n2)o1,6.8,13.2,-8.6,5.9,11.8
Cc1cc(=O)n(CC(C)C)c(O)c1C#N,4.2,10.0,-5.9,16.6*,6.5
COCCN1Cc2cccc(C(=O)NC(C)c3cccs3)c2C1=O (stereo unspecified),-8.0,1.1,7.6,9.2,-7.3
CC1CCN(c2ccccc2N)CC1,-9.6,2.1,-0.8,12.0,0.3
CCC(C)[C@H](NC(=O)NCc1ccccc1Cl)C(=O)OC (stereo partly specified),-4.6,-0.8,-94.7,1.8,94.6*
CCCC(=O)Nn1cnc2c(c1=O)C1(CCCCC1)Cc1ccccc1-2,-6.7,2.0,-99.0,-0.1,99.0*
O=C(OCC#CCSc1nnc(-c2ccncc2)o1)c1cccs1,54.2*,-11.2,-0.5,-5.5,-1.0
Cc1nc(N)sc1N=Nc1ccc(F)cc1,58.6*,-4.9,-8.4,-6.1,10.5
Cc1ccc(-c2nn3c(C)nnc3c3ccccc23)cc1S(=O)(=O)N(C)CCO,15.1,18.7,11.5,-4.3,-14.5
CC1=C(C#N)C(c2cccnc2)C2=C(CC(c3ccc(Cl)cc3)CC2=O)N1 (stereo unspecified),-5.0,-15.0,8.5,-0.9,-8.4
CC(C)C(=O)Nc1ncc2c(n1)CC(c1cccs1)CC2=O (stereo unspecified),-10.4,-11.5,-22.5,3.6,22.5
O=C(CCN1CCN(c2ccccc2)CC1)Nc1nccs1,65.4*,-5.2,-0.2,4.8,-0.7
c1ccc2c(-c3nc4ncccc4o3)cccc2c1,-5.2,2.0,20.2,-5.9,-20.3
N#CC1=C(Nc2ccccc2)SC=C(c2ccc(F)cc2)N=C1N1CCOCC1,-18.0,3.8,-6.4,2.1,6.1
Cn1c(CSCc2ccccc2Cl)nnc1SCC(=O)Nc1nccs1,65.1*,-21.0,-1.2,4.6,4.1
O=C(CN1CCN(c2ccccc2)CC1)Nc1nccs1,-6.1,23.6,-4.2,4.3,8.9
O=C(Nc1ccccc1Sc1ccccc1)c1ccccc1F,-6.5,3.7,14.7,16.4*,-18.2
Cc1c(O)cc2n(c1=O)-c1ccccc1C2(C)C,-7.9,-27.8,13.0,16.3*,-10.2
SMILES,PLK1 kinase inh,Plk1 PBD FP,sEH activator,EphB4 ephrin blk,sEH inhibitor
O=CNc1ccc(S(=O)(=O)NCc2ccccc2)cc1,-10.0,-24.5,39.2*,10.5,-42.6
O=C(c1cc([N+](=O)[O-])ccc1N1CCCCC1)N1CCCCC1,-12.4,-18.7,-9.3,-1.3,7.9
Cc1cc(C)cc(NC(=O)c2ccc(Cn3nc(C)c(Cl)c3C)o2)c1,-9.2,-39.3,-14.9,4.0,19.2
O=S(=O)(Nc1nc2ccccc2[nH]1)c1ccc(Cl)cc1,60.9*,11.8,1.1,-2.7,-2.1
Cc1cccc(NC(=O)CSc2ncnc3nc[nH]c23)c1,55.4*,20.8,1.3,-7.2,-0.6
CCn1c(SCC(=O)N2CCCCC2C)nnc1-c1ccc(S(=O)(=O)N2CCN(C)CC2)cc1 (stereo unspecified),-6.3,-27.8,-5.9,4.9,5.8
O=C(CCCSc1nnnn1-c1ccccc1)c1ccc(F)cc1,1.7,6.9,7.1,0.2,-4.2
CCCCNC(=O)CS(=O)Cc1nc(-c2cccc(Cl)c2)oc1C (stereo unspecified),64.6*,-0.9,·,1.6,·
CCOC(=O)C1=C(CSc2nc(CC)c(C)cc2C#N)OC(N)=C(C#N)C1c1ccccc1 (stereo unspecified),-8.0,20.7,11.0,-5.6,-7.6
CCN(CC)S(=O)(=O)c1ccc2oc(C(=O)NCc3ccc(C)cc3)c(C)c2c1,-34.0,-22.9,-3.3,3.7,5.2
CCOCCCNC(=O)c1cn(C)c2ccc(S(=O)(=O)N(C)C3CCCCC3)cc2c1=O,-1.5,-14.7,-16.2,9.9,18.1
O=C(O)c1ccc(-n2nnnc2SCc2ccccc2F)cc1,59.0*,28.6,·,-1.4,·
CC(=O)Nc1cc(OC(C)=O)c2nonc2c1OC(C)=O,4.6,53.6*,14.0,10.2,-12.5
CCCCNC(=O)C1C2C=CC3(CN(Cc4ccccc4Cl)C(=O)C13)O2 (stereo unspecified),-11.7,-6.9,-2.5,16.1*,2.1
O=S(Cc1ccccc1)CC(O)(c1ccccc1)c1ccccc1 (stereo unspecified),-8.0,7.0,1.8,1.2,-4.6
CN=C(NC#N)SCC(=O)c1ccc(Cl)cc1Cl,61.8*,8.9,8.1,1.7,-6.5
CC(=O)Nc1ccccc1C(=O)C(=O)Nc1cccc(F)c1,5.9,-1.1,39.0*,2.4,-43.2
O=C(Nc1ccc(Cl)cc1)c1cccs1,2.7,-0.2,-37.8,7.8,36.6
Cc1ccc(-c2nc(CS(=O)CC(=O)NCCN3CCOCC3)c(C)o2)cc1 (stereo unspecified),59.1*,-16.4,·,-0.9,·
Cc1ccc(C)c(N(CC(=O)NC2CCCCC2)C(=O)CCC(=O)Nc2ccccn2)c1,-5.1,2.3,5.3,-4.6,-8.7
CCN=c1scc(C)n1/N=C/c1ccc(O)c(O)c1O,54.6*,-8.8,-3.3,1.1,7.2
COc1ccc(CN(C(=O)c2ccco2)c2ccccc2)cc1,-8.4,-4.7,-5.6,-6.0,10.2
CN(C)CC(C)(C)CNS(=O)(=O)c1ccc(Cl)c(Cl)c1,-11.2,-2.0,3.7,1.1,-4.6
O=C(O)C1C2C=CC(C2)C1C(=O)Nc1ccc2c(c1)OCCO2 (stereo unspecified),-6.8,6.8,5.6,2.1,-1.6
CC(=O)Nc1c(C(=O)N2CCCCCC2)cnn1-c1ccccc1Cl,-8.4,-12.8,-3.2,-5.7,5.6
COc1ccc(N(CN2C(=O)C3C4C=CC(C4)C3C2=O)C(=O)c2ccco2)cc1 (stereo unspecified),1.3,52.2*,·,-6.7,·
CS(=O)(=O)c1ccc2nc(N)sc2c1,-7.9,38.2,2.2,3.4,-0.1
COCCNC(=O)c1cn(C)c2ccc(S(=O)(=O)N(C)C3CCCCC3)cc2c1=O,62.1*,-9.8,·,0.8,·
CCCCNC(=O)CS(=O)Cc1nc(-c2cccc(C)c2)oc1C (stereo unspecified),-5.2,-15.9,-6.3,-6.8,5.4
CCc1ccccc1N1CC23C=CC(O2)C(C(=O)OC)C3C1=O (stereo unspecified),57.3*,10.3,·,5.1,·

# From PubChem
